Experimental data: the supplement of paper PMC3334620
The full ranking holds about 33,000 sequences; the median of “E-score (-0.5 to 0.5)” is about -0.0034, and the highest 2% start at about 0.25. The list comes from a sample in which the highest values are over-represented; it also holds similar and randomly drawn sequences.

These sequences were tested against T1, Yap3 (UniProt P38749) (assay: PBM E-score (8-mer binding enrichment) (E-score (-0.5 to 0.5)); higher = stronger / more preferred TF binding). Conditions: protein concentration: 100 nM; construct: GST-full length.
T1 sequence: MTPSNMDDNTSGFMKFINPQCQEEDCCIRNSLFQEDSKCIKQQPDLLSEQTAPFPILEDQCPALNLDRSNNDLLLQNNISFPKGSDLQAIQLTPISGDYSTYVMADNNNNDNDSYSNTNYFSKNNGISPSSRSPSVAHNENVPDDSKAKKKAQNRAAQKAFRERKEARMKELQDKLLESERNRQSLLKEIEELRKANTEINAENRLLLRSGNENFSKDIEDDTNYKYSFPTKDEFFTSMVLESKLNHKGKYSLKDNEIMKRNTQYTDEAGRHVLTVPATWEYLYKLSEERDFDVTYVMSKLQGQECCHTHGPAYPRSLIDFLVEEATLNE
Outline: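 Using PURExpress in vitro transcription/translation, GST-tagged yeast transcription factors were made in full-length or DNA-binding-domain form. These were applied at about 100-200 nM to double-stranded universal all-10-mer Agilent arrays, and bound protein was detected with fluorescent anti-GST. Scans were normalised with masliner before the Universal PBM Analysis Suite assigned E-scores to ungapped eight-base words pooled with their reverse complements.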

Going from ACCTCTGG to ACCAGGAG, the “PBM E-score” value falls from -0.158 to -0.207.

First: CTACTCTC
Second: AATGGTCC
The “PBM E-score” value of the first is lower: -0.0538 for the first, 0.113 for the second.

First: AATGGTCA
Second: TATGGTCA
The “PBM E-score” value of the first is higher: 0.26 for the first, 0.0184 for the second.

Compared with ACATCCTC, CTGAGAAA is higher in “PBM E-score” value: -0.0125 for the first, 0.0446 for the second.

Compared with AATTTAAA, TACATGTA is higher in “PBM E-score” value: 0.171 for the first, 0.255 for the second.

Compared with GACATGTA, CACATGTA is lower in “PBM E-score” value: 0.162 for the first, 0.109 for the second.

Going from GTCGGAAA to ATCGGAAA, the “PBM E-score” value falls from 0.263 to 0.112.

Going from CTCGGAAA to CGAGCCAC, the “PBM E-score” value falls from 0.0289 to -0.228.

Going from GCCAGTAA to ATACAAAT, the “PBM E-score” value rises from -0.206 to 0.173.

Going from TCACAAAA to CTACAAAA, the “PBM E-score” value falls from 0.206 to 0.0817.

Compared with GTACAAAA, ATACAAAA is higher in “PBM E-score” value: 0.233 for the first, 0.284 for the second.

Going from TTACAAAA to GGGTAGCA, the “PBM E-score” value falls from 0.256 to -0.108.

Compared with TAGAGGCA, ATCGTATG is higher in “PBM E-score” value: -0.0959 for the first, 0.0469 for the second.

Compared with GTCTGCAA, CATGTTGA is higher in “PBM E-score” value: -0.0254 for the first, 0.255 for the second.

Compared with CATGTTGC, AATGTTGA is higher in “PBM E-score” value: -0.0984 for the first, 0.0691 for the second.

Going from ACAAATAT to ACAAATAG, the “PBM E-score” value falls from 0.274 to 0.202.

Going from GCAAATAC to ACAAAAAA, the “PBM E-score” value rises from 0.0311 to 0.234.

Going from ACAAAAAG to ACAAATAA, the “PBM E-score” value falls from 0.239 to 0.225.

First: ACAAAAAT
Second: ACAAAAAC
The “PBM E-score” value of the first is higher: 0.298 for the first, 0.143 for the second.

Going from ACAAAACC to GCAAAACC, the “PBM E-score” value falls from 0.272 to -0.0668.

Compared with ACAAATAC, CCAAATAC is lower in “PBM E-score” value: 0.293 for the first, -0.144 for the second.

Compared with AAACCCTT, ACAGGGTG is lower in “PBM E-score” value: 0.0938 for the first, -0.126 for the second.

Compared with ACCTAAAA, AAGCGGAC is lower in “PBM E-score” value: 0.0796 for the first, -0.025 for the second.

First: ACGTAGTG
Second: GTACAGAA
The “PBM E-score” value of the first is higher: 0.0166 for the first, -0.00324 for the second.

Going from CGTCAATC to CCATGAGG, the “PBM E-score” value falls from 0.0678 to -0.0244.

Compared with AATAGCCG, ACCAGCAG is lower in “PBM E-score” value: 0.0258 for the first, -0.186 for the second.

First: CCTCGTAG
Second: GAGATACA
The “PBM E-score” value of the first is lower: -0.00114 for the first, 0.167 for the second.

First: AAGATACA
Second: AAGATACT
The “PBM E-score” value of the first is higher: 0.262 for the first, -0.0357 for the second.

First: AAGATAAG
Second: AAGATAAC
The “PBM E-score” value of the first is lower: 0.0204 for the first, 0.111 for the second.

Compared with AAGATAAA, AAGGCCAC is lower in “PBM E-score” value: 0.286 for the first, -0.143 for the second.

Compared with ACGCGAAT, CAATTAGC is lower in “PBM E-score” value: 0.106 for the first, 0.085 for the second.

Going from ACAGACCG to CTCCCATC, the “PBM E-score” value rises from -0.0661 to 0.0634.

Compared with ACCAGAGG, AATTCGCC is higher in “PBM E-score” value: -0.119 for the first, 0.125 for the second.

Going from AATTCGCG to AATTCGCT, the “PBM E-score” value rises from 0.0991 to 0.289.

Compared with CTGCACTC, GTGCACTA is higher in “PBM E-score” value: 0.0431 for the first, 0.0636 for the second.

Compared with CTGCACTA, AGACCATA is lower in “PBM E-score” value: 0.262 for the first, 0.156 for the second.

Going from ATACGTCA to ATACGTTA, the “PBM E-score” value falls from 0.0839 to 0.0384.

First: GTACGTCA
Second: CTACGTTA
The “PBM E-score” value of the first is higher: 0.267 for the first, 0.0868 for the second.

Going from GTACGTTA to CTACGTCA, the “PBM E-score” value falls from 0.256 to -0.0902.

First: CGAAGTAA
Second: GTGCCCAA
The “PBM E-score” value of the first is higher: 0.0985 for the first, -0.0496 for the second.

Going from ATTAACTC to ATTAACAA, the “PBM E-score” value rises from 0.193 to 0.282.

Compared with AATAACAC, ATTAACAC is lower in “PBM E-score” value: 0.288 for the first, 0.273 for the second.

Compared with GTTAACAA, AATAACAT is lower in “PBM E-score” value: 0.205 for the first, 0.164 for the second.

Going from CTTAACAC to AATAACAG, the “PBM E-score” value rises from 0.114 to 0.149.

Going from ATTAACAG to CCTGGTGC, the “PBM E-score” value falls from 0.0676 to -0.102.

Compared with AATGCACG, ACATTTCG is higher in “PBM E-score” value: -0.00779 for the first, 0.0557 for the second.

Going from ACCTGGTC to TAATGTAA, the “PBM E-score” value rises from -0.115 to 0.312.

First: AAATGGAA
Second: GAATGGAA
The “PBM E-score” value of the first is lower: 0.0788 for the first, 0.131 for the second.

Going from GAATGTAA to TAATGGAA, the “PBM E-score” value rises from 0.221 to 0.256.

Going from AAATGTAA to CGAGGCGC, the “PBM E-score” value falls from 0.227 to -0.0513.

First: ATATTGAC
Second: ATGCAGAC
The “PBM E-score” value of the first is higher: 0.069 for the first, -0.0609 for the second.

First: CCTGGGTA
Second: GAAACGAA
The “PBM E-score” value of the first is lower: -0.172 for the first, 0.255 for the second.

Going from CAAACGAA to GAAACGAC, the “PBM E-score” value rises from 0.0114 to 0.123.

Compared with GGCGGGGA, GATAATAA is lower in “PBM E-score” value: 0.233 for the first, 0.113 for the second.

First: CATAATAC
Second: TATAATAA
The “PBM E-score” value of the first is lower: 0.24 for the first, 0.287 for the second.

In the case of AATAATAG, the “PBM E-score” value is reported as 0.2.
